We go through 50 compounds from PubChem BioAssay AID602282 (Johns Hopkins Ion Channel Center, 2012).

As usually defined, the inhibition is the share of the control response that was lost under treatment.

Each structure is given as a SMILES string. Among all 1,100 compounds or so, about 1,000 (91%) were called active.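 The calls were made as follows: active = inhibition above 3 SD of the buffer control wells (cut at about 41% in these data); inactive = the rest.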 So high a share suggests a set chosen from earlier hits. Not all results are given here.

The assay in a line: reduced carbachol calcium response, RGS4-induced M3R cells, confirmation, RGS4 activator project, cell-based, HEK293 M3R/RGS4 inducible, calcium flux, duplicate (AID 602282).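 Also: signal is the integrated peak-minus-minimum Fluo4 fluorescence over baseline ratio.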 The settings on record: carbachol calcium flux Fluo4, at 10 µM, stronger effect = higher value. (In general: A change in cytosolic calcium serves as a functional read-out for many receptors and channels.)
Take `CN(C)c1ccc(/C=C2\NC(=S)N(Cc3ccccc3)C2=O)cc1`: the inhibition is 79.5% (active). In the case of `Cc1cccc(-c2nc(Nc3ccc(O)cc3)c3ccccc3n2)c1` it was 80% (active); in that of `COc1cccc(/C=N/Nc2cc(C)nc(-c3ccccc3O)n2)c1O`, 93.5% (active); in that of `O=S(=O)(c1ccc(Br)cc1)n1ccc2ccccc21`, 80.5% (active).

As to `Cc1ccc(OS(=O)(=O)c2ccc(-c3csc(C)n3)s2)c(C)c1`, the inhibition was 82% (active). As to `Cc1ccnc(SCCn2c(N(C)Cc3ccccc3)nc3c2c(=O)n(C)c(=O)n3C)n1`, the inhibition is 62% (active). In the case of `COc1ccc(C(=O)Nc2nc(-c3ccc(S(=O)(=O)N4CCOCC4)cc3)cs2)cc1` it was 85.5% (active); in that of `C#CC(CCN1CCCCC1)(OC)c1ccccc1` (stereo not given), 93% (active). Regarding `COc1ccc(CN2CCCC(C(=O)c3ccc(Cl)cc3)C2)cc1Cn1cncn1` (stereo not given), the inhibition is 93% (active).

Turning to `O=C(c1cccs1)C1C(c2ccc(Br)cc2)NC(=S)NC1(O)C(F)(F)F` (stereo not given), the inhibition was 93.5% (active).

Take `CCc1ccccc1NC(=O)[C@@H]1CCC(=O)N1C1OC(=O)c2c1ccc(OC)c2OC` (stereo not given in full): the inhibition was 0% [the number is a placeholder, only the call stands] (inactive). In the case of `CCC1C=C(c2ccccc2)C=CN=C1N(CC)CC` (stereo not given) it was 84% (active); in that of `CCC1CCCCN1CCCNC(=O)c1cc2c(Cl)nc3ccccc3c2s1` (stereo not given), 93.5% (active).

Turning to `COc1cc(/C=C(\C#N)c2nc3ccccc3[nH]2)ccc1O`, the inhibition is 80.5% (active). With `Cc1ccc(OCCCCN2CCCCC2)c(Br)c1` the figure was 0% [the number is a placeholder, only the call stands] (inactive); with `CN1CCN(C(=O)N2c3ccccc3CCc3ccccc32)CC1`, 90.5% (active); with `CCOc1ccc(C(CC(=O)O)NC(=O)COc2ccccc2)cc1` (stereo not given), 0% [the number is a placeholder, only the call stands] (inactive). Turning to `COc1cccc(-c2cc3nc4c(c(N5CCC6(CC5)OCCO6)n3n2)CCCC4)c1`, the inhibition was 56.5% (active). With `Cc1ccccc1C(OCCN(C)C)C1CCCCC1` (stereo not given) the figure was 91% (active); with `CCCCCC(O)(CCN1CCCCC1)c1ccccc1` (stereo not given), 93% (active); with `Cc1cccc(-c2nc3ccc(C(=O)NCCN4CCN(C)CC4)cc3nc2-c2cccc(C)c2)c1`, 93.5% (active). In the case of `CN(C)CCOc1ccc(Cl)cc1C(C)(C)C` it was 81.5% (active); in that of `COc1ccc(C(=O)NC2CCCc3c2cnn3-c2cccc(C)c2C)c(OC)n1` (stereo not given), 91% (active).

`COc1ccc(-c2cc(C(=O)N(C)Cc3ccccc3)c3ccccc3n2)cc1`: the inhibition is 88.5% (active). In the case of `S=c1[nH]nc(-c2ccc(Cl)cc2)n1CC1CCCO1` (stereo not given) it was 59% (active); in that of `CC(C)C(c1nnnn1CCc1ccccc1)N1CCN(C(=O)c2ccco2)CC1` (stereo not given), 87.5% (active). Consider `N=c1c2c3c(sc2nc2n1CCCCC2)CCCC3`, for which the inhibition is 87% (active). In the case of `Cc1ccc(C)c(N2CCN(C(=O)CCCCCn3c(=S)[nH]c4ccc(N5CCOCC5)cc4c3=O)CC2)c1` it was 92% (active).

`Oc1ccccc1N1CCN(c2ncnc3sc(-c4ccccc4)cc23)CC1`: the inhibition is 87.5% (active). Regarding `Cc1ccc(N2C(=O)CC(Nc3cccc4ccccc34)C2=O)cc1` (stereo not given), the inhibition is 0% [the number is a placeholder, only the call stands] (inactive). In the case of `OC(CN=c1sc2ccccc2n1CC(O)COc1ccccc1)COc1ccccc1` (stereo not given) it was 91.5% (active); in that of `Cc1cc2oc3ccc(NCCC4CCCN4C)cc3c(=O)c2cc1C` (stereo not given), 91% (active); in that of `Cc1ccc(C)c(N2CCN(C(=O)CCCn3c(=O)c4cccn4c4cccnc43)CC2)c1`, 85.5% (active).

On to `Cc1nn(C)cc1N1C(=O)c2cccc3c(N)ccc(c23)C1=O`, for which the inhibition was 97.5% (active). With `COc1ccc(/C=C(\C#N)c2c[nH]c3ccccc23)cc1` the figure was 85% (active); with `Cc1oc2c(F)c(F)c(F)c(F)c2c1S(=O)(=O)Nc1cccc(C(F)(F)F)c1`, 92% (active). In the case of `Cc1ccc(SCC(=O)c2cc(C)c(OC(=S)N(C)C)c(C)c2)cc1` it was 88.5% (active); in that of `Cc1nc(N2CCN(c3ccccn3)CC2)c2c(C)c(C(=O)Nc3ccc(F)cc3)sc2n1`, 91% (active); in that of `COC(=O)c1ccc(CN2CCC(CO)(Cc3ccc(OC)cc3)CC2)cc1`, 92% (active).

In the case of `OCCC1CN(Cc2ccc3nsnc3c2)CCN1C1CCCC1` (stereo not given), the inhibition was 82.5% (active). With `CCc1c(C)sc(NC(=O)c2ccc(Br)o2)c1C(=O)OC` the figure was 69.5% (active). In the case of `COc1ccccc1C(CNC(=O)c1cccc(NS(=O)(=O)c2ccc(Br)cc2)c1)N(C)C` (stereo not given) it was 85% (active). Turning to `COc1ccc(CN(C)C(=O)c2cc(-c3ccc(C)cc3C)nc3ccccc23)c(OC)c1OC`, the inhibition is 90% (active). In the case of `O=C(CN1CCCCCC1)Nc1ccc(S(=O)(=O)N2CCCCC2)cc1` it was 65% (active); in that of `CCCN(CCc1ccccc1)C1CCc2c(O)cccc2C1` (stereo not given), 78% (active); in that of `CCOC(=O)C1=C(NC(=S)NC(=O)c2ccccc2)c2ccccc2CC1(C)C`, 92% (active). On to `O=C(Cn1c(N2CCN(C/C=C/c3ccccc3)CC2)nc2ccccc21)c1ccccc1`, for which the inhibition is 91.5% (active). In the case of `CCOC(=O)c1c(NC(=O)NC(C)(C)C)sc2c1CCN(C)C2` it was 0% [the number is a placeholder, only the call stands] (inactive); in that of `COc1cccc(CNC(=O)CCC2CCCN(Cc3ccc(OC(F)F)cc3)C2)c1` (stereo not given), 74% (active). As to `CN(C)S(=O)(=O)N1CCC(Oc2cccc(C(=O)NCCCC3CCCC3)c2)CC1`, the inhibition was 78.5% (active).
